Experimental data from PubChem BioAssay (EPA / NIEHS).
Active and inactive are the calls of the source. Rule for the calls: active = hit-call score of the fitted dose curve at least 0.9, where 1 is the maximum; inactive = score below 0.9.

Experiment: CCTE_Harrill_HTTr_Apoptosis_MCF7: CCTE's 6-hour Apoptosis Assessment for the High-Throughput Transcriptomics (HTTr) Platform, in MCF-7 cells cultured in DMEM + 10% fetal bovine serum, Harrill Lab (AID 2284011)
Text: This is a cell-based assay that evaluates apoptosis using high content imaging to evaluate activation of caspase-3/7 using the CellEvent Caspase 3/7 Green detection reagent in 384-well format.One of seven assay components measured from the CCTE_Harrill_HTTr_Apoptosis assay. This was part of a full screening experiment. This is a cell-based assay that evaluates apoptosis in MCF-7 cells cultured in DMEM + 10% fetal bovine serum. High content imaging is used to evaluate activation of caspase-3/7 using the CellEvent Caspase 3/7 Green detection reagent. Measurements are taken at 6 hours after chemical dosing in 384-well format.The assay component endpoint CCTE_Harrill_HTTr_Apoptosis_MCF7 was analyzed with bidirectional fitting relation to DMSO as the negative control and baseline of activity. Using a type of viability reporter, gain-of-signal activity can be used to evaluate activation of caspase-3/7 using the CellEvent Caspase 3/7 Green detection reagent to understand changes in apoptosis. To generalize the intended target to other relatable targets, this assay endpoint is annotated to cell cycle, where the subfamily is apoptosis.
Chemicals were tested in MCF7 cells in an eight point dilution series with a six hour exposure duration.

Row | SMILES | outcome | AC50
1 | O=C(O)Cc1cc(I)c(Oc2ccc(O)c(I)c2)c(I)c1 | inactive | 
2 | CCCCOC(=O)CC(CC(=O)OCCCC)(OC(C)=O)C(=O)OCCCC | inactive | 
3 | Cc1ccc2oc(CN(Cc3ccccc3)C(=O)Nc3c(F)cc(F)cc3F)c(-c3ccc(Cl)cc3)c2c1 | inactive | 
4 | CN(C)C(=O)C1(N2CCCCC2)CCN(CC[C@@]2(c3ccc(Cl)c(Cl)c3)CN(C(=O)c3ccccc3)CCO2)CC1 | inactive | 
5 | CC(C)(O)c1ccc(CNC(=O)c2cccnc2Oc2ccc3nonc3c2)cc1 | inactive | 
6 | O=C(O)c1ccccc1C(=O)OCc1ccccc1 | inactive | 
7 | CCCCCCCCOc1ccc(C(=O)c2ccccc2)c(O)c1 | inactive | 
8 | CCCOC(=O)c1cc(O)c(O)c(O)c1 | inactive | 
9 | CCO[Si](CCCNC(N)=O)(OCC)OCC | inactive | 
10 | CC(C)(C)c1cc(/C=C2\SC(N)=NC2=O)cc(C(C)(C)C)c1O | inactive | 
11 | O=C(OCCCCCCOC(=O)c1ccccc1)c1ccccc1 | inactive | 
12 | Cc1oc2c(NC(=O)c3c(Cl)cccc3Cl)cccc2c1C(C)(C)O | inactive | 
13 | O=CCCCC=O | inactive | 
14 | CC[C@H](NC(=O)c1cc(F)ccc1NS(=O)(=O)c1cccc2cccnc12)c1ccccc1 | inactive | 
15 | CCCCCCCCN(C)CCCCCCCC | inactive | 
16 | O=C(Nc1ccc(Cl)cc1)Nc1ccc(Cl)c(Cl)c1 | inactive | 
17 | Cc1cc2c(cc1C(F)(F)F)N(C(=O)Nc1ccc(Oc3cccnc3C)nc1)CC2 | inactive | 
18 | O=c1ccc2ccccc2o1 | inactive | 
19 | CCCCCCCCCCCO | inactive | 
20 | Cc1cn([C@H]2C[C@H](N=[N+]=[N-])[C@@H](CO)O2)c(=O)[nH]c1=O | inactive | 

Row | SMILES | outcome | AC50
21 | Cc1ccc(C(C)C)cc1 | inactive | 
22 | CC/C(=C(/CC)c1ccc(O)cc1)c1ccc(O)cc1 | inactive | 
23 | Cc1cccc2ccccc12 | inactive | 
24 | CN(C[C@@H](CC[N+]12CCC(C3CCCCC3)(CC1)CC2)c1ccc(Cl)c(Cl)c1)C(=O)c1cc(C(F)(F)F)cc(C(F)(F)F)c1 |  | 42.5 µM (active)
25 | COc1cc(C(=O)NC2CCN(C)CC2)ccc1Nc1ncc2c(n1)N(C1CCCC1)CC(F)(F)C(=O)N2C | inactive | 
26 | CC(=O)N1CCN(c2ccc(OC[C@H]3CO[C@](Cn4ccnc4)(c4ccc(Cl)cc4Cl)O3)cc2)CC1 | inactive | 
27 | COc1cccc([C@H](O)C2CCN(CCc3ccc(F)cc3)CC2)c1OC | inactive | 
28 | Clc1cc(Cl)c2c(c1)N=C1CCCCCN1C2 | inactive | 
29 | NC(=O)c1nc(-c2cccc(-c3cc(F)ccc3OCC(F)(F)C(F)(F)F)c2)n[nH]1 | inactive | 
30 | CCCCCCCCOC(=O)c1cc(O)c(O)c(O)c1 | inactive | 
31 | COCC(C)OCC(C)OCC(C)O (stereo not given) | inactive | 
32 | c1ccc(C[n+]2cccc3ccccc32)cc1 | inactive | 
33 | CC(C)(c1cc(Br)c(O)c(Br)c1)c1cc(Br)c(O)c(Br)c1 | inactive | 
34 | Clc1ccccc1C(c1ccccc1)(c1ccccc1)n1ccnc1 | inactive | 
35 | CO[C@H]1/C=C/O[C@@]2(C)Oc3c(C)c(O)c4c(O)c(c(/C=N/N5CCN(C)CC5)c(O)c4c3C2=O)NC(=O)/C(C)=C\C=C\[C@H](C)[C@H](O)[C@@H](C)[C@@H](O)[C@@H](C)[C@H](OC(C)=O)[C@@H]1C | inactive | 
36 | c1ccc2ccccc2c1 | inactive | 
37 | Cc1c2ccccc2c(C)c2c1ccc1ccccc12 | inactive | 
38 | CCN(Cc1cccc(S(=O)(=O)O)c1)c1ccc(C(=C2C=CC(=[N+](CC)Cc3cccc(S(=O)(=O)O)c3)C=C2)c2ccccc2S(=O)(=O)[O-])cc1 | inactive | 
39 | CC1(C)NC(=O)N(c2ccc([N+](=O)[O-])c(C(F)(F)F)c2)C1=O | inactive | 
40 | O=C1c2ccccc2C(=O)N1CCc1noc(-c2ccc(CN3CCCCCC3)s2)n1 | inactive | 
